Hits are enriched below; roughly 2.8% of the tested compounds scored in any of these assays.
IP6K1 inhibitor: blocks human inositol hexakisphosphate kinase 1 | Q92551 | actives 0.81% (n = 140,000) | activity change, % (series mostly up to about 58 µM) | IP6K1 kinase, ADP-Glo luminescence, 2 h; hits give low values; in the data active = activity change below about -25%
Target sequence (Q92551 whole entry, looked up): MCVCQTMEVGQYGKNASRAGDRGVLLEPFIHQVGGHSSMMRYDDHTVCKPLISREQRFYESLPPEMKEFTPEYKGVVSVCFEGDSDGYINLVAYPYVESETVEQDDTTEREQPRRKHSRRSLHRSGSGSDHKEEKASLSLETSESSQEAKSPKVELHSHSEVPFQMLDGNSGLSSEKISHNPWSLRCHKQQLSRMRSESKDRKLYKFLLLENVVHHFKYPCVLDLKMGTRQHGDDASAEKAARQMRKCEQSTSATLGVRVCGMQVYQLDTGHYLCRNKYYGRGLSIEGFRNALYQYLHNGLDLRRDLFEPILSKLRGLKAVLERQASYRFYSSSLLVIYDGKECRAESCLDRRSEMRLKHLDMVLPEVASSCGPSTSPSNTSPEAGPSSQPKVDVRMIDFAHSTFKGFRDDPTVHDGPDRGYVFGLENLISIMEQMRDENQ
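ADP-Glo luminescence measures ADP made by human IP6K1 during a 2 h RT reaction with ATP/IP6 (mix at 1.3 mM/130 uM); top library doses 57.5 and 19.1 uM final.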
KDM5B inh: KDM5B demethylase inhibition; Q9UGL1; KDM5B demethylase, FDH-coupled NADH fluorescence (FDH is formaldehyde dehydrogenase); Potency, µM (doses to about 57.7 µM), usual class: inhibitors; actives 2.6% (n = 220,000); also: nearly all actives have a fitted effect of over 70% in size
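Measured: NADH fluorescence change, 30 min, RT. System: KDM5BΔAP 200 nM final, H3K4me3 peptide, α-KG, Fe(II), ascorbate, NAD⁺ plus FDH, pH 7.5 HEPES. Compounds: titrated, 10 min pre-incubation with enzyme.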
IP6K1 inh cnf: confirmation of human IP6K1 inhibitors; Potency, µM (doses to about 49 µM), actives largely listed as inhibitors; shares compounds with IP6K1 inhibitor; actives 13% (n = 1,200); AID 1645852; recombinant IP6K1 kinase, ADP-Glo luminescence, 2 h; also: nearly all actives have a fitted effect of over 65% in size
Large screens that a line does not name were inactive (follow-up assays come after a bar, where shown); ! = not active in a repeat. Unless noted, calls follow the shape of the dose curve; as a rule, active = well fitted inhibition curve with a large enough effect; inconclusive = small, poorly fitted or top-dose-only effect; inactive = no such curve, though single readings can be large or run the other way.

COc1cccc(N2CC3(COCCN(C(=O)c4ccc(OC)c(OC)c4)C3)C2)c1	none
O=C(Nc1ccc2oc(-c3cccnc3)nc2c1)c1ccccc1F	IP6K1 inhibitor -30, KDM5B inh inconclusive | IP6K1 inh cnf inconclusive
Cc1cccc(C(=O)Nc2cccc3ccc(C)nc23)c1	none (no result: IP6K1 inhibitor)
CCOC(=O)c1ccc(NC2SC(=O)N(Cc3cccc(C(=O)O)c3)C2=O)cc1 (stereo not drawn)	IP6K1 inhibitor -45.8 | IP6K1 inh cnf inconclusive
CN(Cc1ccncn1)C(=O)c1ccccc1C1CCNC1 (stereo not drawn)	KDM5B inh inconclusive
CN1CCC2(C1)CN(CC1CCOCC1)c1ccc(C(=O)Nc3ccn(C)n3)cc12 (stereo not drawn)	KDM5B inh inconclusive
CCn1nc(C)c(CCNC(=O)C2CCC(=O)N(C3CCCC3)C2)c1C (stereo not drawn)	IP6K1 inhibitor -25 | IP6K1 inh cnf inactive
Cc1ccsc1C(=O)N1CCC(c2nc(C3CCOCC3)no2)CC1	none
CN1c2cc(C(=O)NCc3cccs3)ccc2C(=O)N2CCCC21 (stereo not drawn)	KDM5B inh inconclusive
N#Cc1ccc(S(=O)(=O)N2CCCCCNC(=O)[C@@H]3CCCC[C@@H]32)cc1	none
O=C(Nc1ccccc1)N1CCCC(C(=O)N2CCCC(c3nc4ccncc4[nH]3)C2)C1 (stereo not drawn)	none (no result: KDM5B inh)
Nc1ccc(C(=O)OC2CCCCC2)cc1	none (no result: IP6K1 inhibitor)
COc1ccc2c(c1)CCC/C2=N\OC(=O)c1cc(SC)ccc1Cl	none (no result: IP6K1 inhibitor)
O=C(Nc1cccc(F)c1)N1CCCC2(C1)Nc1cccnc1NC2=NCc1ccccc1 (stereo not drawn)	KDM5B inh inconclusive
CN(C)CCn1nnnc1SCc1ccc(OCc2ccccn2)cc1	none (no result: IP6K1 inhibitor)
CNC(=O)[C@@H]1CNC[C@H]1c1nc(COC)no1	none
O=C(Cn1c(=O)oc2cc(Cl)ccc21)Nc1cccc(C(F)(F)F)c1	IP6K1 inhibitor -28 | IP6K1 inh cnf inactive
O=Nc1c(-c2c(O)[nH]c3cc(Br)ccc23)[nH]c2ccccc12	none (no result: IP6K1 inhibitor, KDM5B inh) | IP6K1 inh cnf 3.7µM
CN(C)C(=O)c1ccc(-c2cc3c(cn2)CN(CCc2ccccc2)CCN3)cc1	KDM5B inh inconclusive
COc1ccccc1-c1cnc(Nc2ccccc2)c2c1CCO2	KDM5B inh inconclusive
Cc1ccccc1C(C)NC(=O)/C=C/c1ccco1 (stereo not drawn)	none (no result: IP6K1 inhibitor)
CC(=O)Nc1cccc(-c2ncc3c(n2)OCCN(Cc2ccccc2)C3=O)c1	KDM5B inh inconclusive
O=C(NCc1nnc2n1C(C(=O)O)CC2)C1CCCC1 (stereo not drawn)	KDM5B inh inconclusive
Nc1nc(COC(=O)c2cccc(Cl)c2Cl)nc2ccccc12	none (no result: IP6K1 inhibitor)
CC(C)NC(=O)N[C@H]1CCN2C(=O)c3cc(-c4ccsc4)ccc3NC(=O)[C@@H]2C1	KDM5B inh inconclusive
Cc1cc(F)ccc1-c1cccc(COc2cnc3c(ccn3CC(=O)O)c2)c1	KDM5B inh inconclusive
COc1ccc(CCNC(=O)CS(=O)Cc2nc(-c3ccc(C)cc3)oc2C)c(OC)c1 (stereo not drawn)	IP6K1 inhibitor -26, KDM5B inh inconclusive | IP6K1 inh cnf inactive
CN(C)CCNC(=O)CCC[C@@H]1[C@H]2CCCN3CCC[C@@H](CN1C)[C@@H]23	none
COc1cc(C2SCCS2)ccc1OC(=O)COc1ccccc1C	none (no result: IP6K1 inhibitor)
COc1cccc(-c2ccc(C(=O)NCCNC(=O)NC3CCCC3)cc2)c1	none (no result: KDM5B inh)
Cn1ccc2c(C(=O)N[C@@H]3CCOC[C@H]3Oc3ccccn3)cccc21	none
O=C(Oc1ccccc1F)c1nc(SCc2ccccc2F)ncc1Cl	IP6K1 inhibitor -33, KDM5B inh inconclusive | IP6K1 inh cnf inactive
CCC(=O)c1cc(-c2ccc(Cl)cc2)n(-c2ccc(S(N)(=O)=O)cc2)c1C	IP6K1 inhibitor -34 (no result: KDM5B inh) | IP6K1 inh cnf inconclusive
CC(=O)c1cccc(NC(=O)Nc2nnc(N3CCCC3)s2)c1	IP6K1 inhibitor -38 | IP6K1 inh cnf inactive
COc1ccc(-c2noc([C@@H]3C[C@@H](O)CN3Cc3ccc(S(C)(=O)=O)cc3)n2)cc1	KDM5B inh inconclusive
COc1cccc(-c2cc3c(=O)n(CCNC(=O)c4ccccc4)ccn3n2)c1	none
CN(C)C[C@@H]1CN(C)C[C@H]1NC(=O)c1ccc(Br)cc1	none
O=C1NCCN2CC3(CCN(C(=O)Nc4ccccc4F)CC3)CC12 (stereo not drawn)	KDM5B inh inconclusive
O=c1oc2cc(S(=O)(=O)N3CCOCC3)ccc2n1Cc1ccc(Cl)cc1	none (no result: IP6K1 inhibitor)
CC(C)(C)c1ccc(NC(=O)O[C@@H]2CO[C@H]3[C@@H]2OC[C@@H]3Nc2nccc(-c3cccc(F)c3)n2)cc1	KDM5B inh inconclusive
COc1ccccc1NC(=O)N1CCCC1c1nncn1C1CCCC1 (stereo not drawn)	none
COc1cc2c(cc1NS(C)(=O)=O)C(c1cccc3nsnc13)CC(=O)N2 (stereo not drawn)	none
COCCN1Cc2ccc(Nc3ccc(OC)cc3)nc2C(C)(C(=O)NC2CCC2)C1 (stereo not drawn)	KDM5B inh inconclusive
O=C(CCCc1nc2ccccc2s1)N1CCc2nc3cc(-c4ccccc4)[nH]n3c(=O)c2C1	KDM5B inh inconclusive
Cc1ccc(-c2ccc(=O)n(CCC(=O)NCCc3ccccc3)n2)cc1	IP6K1 inhibitor -27, KDM5B inh inconclusive | IP6K1 inh cnf inactive
COC(=O)c1ccc(CN2C(=O)[C@@H]3C[C@@H](O)CN3C3(CN(CC(C)C)C3)C2=O)cc1	none
Cc1ccc2c(C)nc(Nc3nc(C)cc(=O)[nH]3)nc2c1	none (no result: IP6K1 inhibitor)
COc1cc(OC)cc(C(=O)NC2CCCN(c3cc(-c4ccc(F)cc4)[nH]n3)C2)c1 (stereo not drawn)	none
Cc1cc(Cl)ccc1Nc1ncncc1-c1nc(-c2ccccc2)no1	KDM5B inh inconclusive
CS(=O)(=O)N1C[C@H]2CCN(Cc3cc(F)c(F)cc3F)C[C@H]21	none
COc1ccc(CNC(=O)C(=O)NCC(c2ccco2)S(=O)(=O)c2ccc(C)cc2)cc1 (stereo not drawn)	none
CCCOc1ccc2ccccc2c1CN(C)C(=O)Cc1n[nH]c(=O)c2ccccc12	none (no result: IP6K1 inhibitor)
C=C1c2cccc(O)c2C(O)=C2C(=O)[C@]3(O)C(O)=C(C(N)=O)C(=O)[C@@H](N(C)C)[C@@H]3[C@@H](O)[C@H]12	IP6K1 inhibitor -36.8 (no result: KDM5B inh) | IP6K1 inh cnf inactive
O=C(NCCc1ccc(Cl)cc1)C1CN(C2CCCCC2)C(=O)N1 (stereo not drawn)	none (no result: KDM5B inh)
CCOC(=O)N1CCN(C(C(=O)O)c2c[nH]c3ccccc23)CC1 (stereo not drawn)	none (no result: IP6K1 inhibitor)
OCC1CN(C2CCC2)CC12CCN(Cc1ccsc1)CC2 (stereo not drawn)	KDM5B inh inconclusive
Cc1ccc(C)c(N2CCN(S(=O)(=O)c3csc(C(N)=O)c3)CC2)c1	IP6K1 inhibitor -30 | IP6K1 inh cnf inconclusive
CO/N=C(/C(=O)N[C@@H]1C(=O)N2C(C(=O)O)=C(CSC(=O)c3ccco3)CS[C@H]12)c1csc(N)n1	IP6K1 inhibitor -49! (no result: KDM5B inh) | IP6K1 inh cnf inconclusive
COc1ccc(C2=C(C)C(=O)N(Cc3ccc(C(=O)Nc4ccc(F)cc4C)cc3)S2(=O)=O)cc1	IP6K1 inhibitor -30, KDM5B inh inconclusive | IP6K1 inh cnf inactive
CN(C)CCNC(=O)C[C@H]1NC(=O)c2ccccc2NC1=O	none
N#C/C(=C\c1cn(CC(=O)NCc2ccco2)c2ccccc12)C(=O)NC1CC1	none (no result: IP6K1 inhibitor)
